Most compounds without a hit are left out; they make up all but 21% or so of the library.
Cycloheximide cs: affects cycloheximide protein synthesis inhibition readout, counter-screen; cell reporter, cycloheximide protein synthesis inhibition counterscreen; max response, %; 12% of 300,000 active; AID 2314; in the data active means max response mostly above about 13%, no sharp cut-off; inactive means mostly below about 14%; further: read at 38.3 µM for the half of the compounds with a filed dose; 0% is about no effect
SARS PLP yeast: SARS-CoV PLP inhibition in yeast; S. cerevisiae expressing SARS-CoV PLpro, growth rescue; Potency, µM (highest dose often 32.9 µM), for the others: at the highest dose activity, positive = growth rescue, usual class: activators; 0.19% of 330,000 active; AID 485353; further: potency means the concentration at half of the fitted maximal effect; 0% is about no effect; nearly all actives have a fitted effect of over 55% in size
Pf growth 96h: P. falciparum growth inhibition at 96 hour, primary screen for plastid delayed-death inhibitors; 6.9% of 320,000 active; Potency, µM (titrated, usually from 28.7 µM), inactives show at the highest dose activity change, negative = inhibition, most hits filed as inhibitors; P. falciparum luciferase reporter growth, 96 h; active means well fitted inhibition curve with a large enough effect; inconclusive means small, poorly fitted or top-dose-only effect, or another doubt; inactive means no such curve, though single readings can be large or run the other way; further: potency means the concentration at half of the fitted maximal effect; on the % scale 0 is the no-effect control and ±100 the full control effect
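Cell-based qHTS: luciferase-tagged P. falciparum in erythrocytes (2% hematocrit, 0.05% parasitemia final) incubated with compounds for 96 hours, 37 C, 5% CO2; luciferase detection reagent then added and luminescence measured.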
Shiga toxin inh: blocks Shiga toxin action in Vero cells | Vero cells, Shiga toxin protein synthesis inhibition reporter | inhibition, % at 38.7 µM | 9.2% of 290,000 active | AID 2315; in the data active means inhibition mostly above about 28%, no sharp cut-off; inactive means mostly below about 43%; further: 0% is about no effect
Pf growth 48h: P. falciparum growth inhibition at 48 hours (one generation); 5.9% of 310,000 active; P. falciparum luciferase growth in erythrocytes, 48 h; Potency, µM (series often up to 28.7 µM), without a hit: top-dose activity change, negative = inhibition, most hits filed as inhibitors; AID 504832; active means well fitted inhibition curve with a large enough effect; inconclusive means small, poorly fitted or top-dose-only effect, or another doubt; inactive means no such curve, though single readings can be large or run the other way; further: potency means the concentration at half of the fitted maximal effect; on the % scale 0 is the no-effect control and ±100 the full control effect
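Luciferase-expressing P. falciparum in infected erythrocytes (2% hematocrit, 0.1% parasitemia final) in RPMI 1640/0.5% Albumax were exposed to compound for 48 hours at 37 C, 5% CO2; growth read as luminescence.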
NS1 function inh: inhibitors of influenza NS1 protein function | Potency, µM (highest dose often 46.1 µM), inactives show at the highest dose activity, positive = more growth | 0.4% of 270,000 active; further: potency means the concentration at half of the fitted maximal effect; actives are rising curves; nearly all actives have a fitted effect of over 50% in size
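A cell-based growth assay was used: compounds that relieve NS1-induced slow growth of budding yeast raise OD600. Assay medium was yeast nitrogen base with ammonium sulphate and -URA supplement, pH 6.0, with 2% galactose.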
Active calls of the source: *; ? = inconclusive; . = no result shown; [ ] = remark or other dose. Unless noted, the call rests on the fitted dose curve.

SMILES | Cycloheximide cs | SARS PLP yeast | Pf growth 96h | Shiga toxin inh | Pf growth 48h | NS1 function inh
N/C(CN1CCSCC1)=N\OCc1c(F)cccc1Cl | 12 | 1% | 6% | 49* | -12% | 2%
O=C(CSc1ccccn1)N/N=C/c1ccccc1[N+](=O)[O-] | 38* | 14% | -25% | 38* | 51% | 0%
CCOC(=O)CSc1nc2c(sc(=S)n2-c2ccccc2)c(=O)n1-c1ccc(OC)cc1OC | 8 | -1% | 11% | 11 | 10µM* | ?
COCc1cc(/C=N\NC(=O)COc2ccccc2)ccc1OC | -1 | -7% | -13% | 1 | 13% | -15%
CCCc1c(C(=O)Nc2ccc(OC)cc2)cnn1-c1ccccc1 | 22* | -1% | ? | 54* | 8% | -6%
c1ccc(-c2ncnc3cc4n(c23)CCC4)cc1 | -5 | 16% | ? | -19 | -19% | 1%
CCCOc1cccc(C2C(C(=O)c3ccco3)=C(O)C(=O)N2CCN(CC)CC)c1 (configuration not stated) | -6 | -4% | -18% | 25 | -3% | -1%
COc1ccc(-c2noc(CN(C(=O)c3c(-c4ccccc4Cl)noc3C)C(C)C)n2)cc1 | -1 | -10% | . | 15 | 10µM* | 4%
CCOC(=O)Cc1csc(NC(=O)CCCc2ccccc2)n1 | 7 | 0% | -28% | 9 | 0% | -1%
CC(=O)c1ccc(NC(=O)c2ccc(-n3cnnn3)cc2)cc1 | . | -2% | ? | . | ? | .
N#CCN(N=Nc1ccccc1)c1ccccc1 | 38* | 7% | 0% | 71* | 10µM* | -5%
O=S(=O)(NCCSc1nnc(-c2ccco2)n1-c1ccccc1)c1ccccc1 | -4 | -1% | -29% | -9 | ? | -49%
CC(=O)c1cn(-c2ccc(Cl)cc2)c(=O)[nH]c1=O | -5 | 1% | ? | -13 | 18% | -1%
CC(C)C(=O)Nc1cccc(-c2cn3ccccc3n2)c1 | 14* | 4% | 20% | 17 | 34% | 3%
CC(NC(=O)[C@H](C)NC(=O)[C@@H]1CSC2c3ccccc3C(=O)N21)c1ccccc1 (some centres not stated) | 1 | -6% | 8% | 2 | 14% | 5%
CCCCn1c(N)c(N(CCOC)C(=O)c2cnc(C)cn2)c(=O)[nH]c1=O | . | -6% | 11% | . | -5% | .
Cc1cccc(N(C(=O)c2nsc(Cl)c2Cl)C(C(=O)NC2CCCC2)c2ccc(O)cc2)c1C (configuration not stated) | 7 | 3% | ? | 5 | 7.4µM* | ?
COc1ccc(/C=C2/CCOC2=O)cc1 | 18* | 2% | 31% | -2 | 20% | 9%
Cc1ccc(CNC(=S)N2CCOCC2)cc1 | -6 | -1% | 20% | 2 | -2%[5.75 µM] | .
CCOC(=O)c1cc2c(=O)n3cccc(C)c3nc2n(Cc2ccco2)c1=NC(=O)c1ccccc1 | -1 | -1% | 12µM* | -12 | ? | 13%
O=C(Nc1ccccc1Cl)c1ccc(-c2ccccn2)s1 | 49* | -2% | 50% | 64* | 158% | -52%
Nc1ccc(C#Cc2ccccc2)cc1 | 41* | 3% | 229% | 64* | 127% | -11%
C[C@]12C=CC(=O)C=C1CC[C@@H]1[C@@H]2CC[C@@]2(C)[C@H]1CC[C@]2(C)O | -4 | . | ? | -6 | -22% | .
CCC1CCCCN1S(=O)(=O)c1ccc(S(=O)(=O)N(Cc2ccccn2)CC2CCCO2)cc1 (configuration not stated) | -1 | -37% | 17% | -14 | -28% | -10%
Cc1cccc(-n2cc(CN3CCN(c4ccccn4)CC3)c(-c3cccc(F)c3)n2)c1 | -3 | -2% | ? | 2 | ? | 1%
SMILES | Cycloheximide cs | SARS PLP yeast | Pf growth 96h | Shiga toxin inh | Pf growth 48h | NS1 function inh
COC(=O)C1=C(CN2CCc3ccccc32)NC(=O)NC1c1cc(C)ccc1C (configuration not stated) | -1 | -7% | . | 6 | 10µM* | ?
CC(=O)N/N=C(/c1ccccc1)C(O)c1ccccc1 (configuration not stated) | 5 | 1% | -5% | 8 | 5% | 17%
Cc1c(Cl)c(C(=O)NNC(=S)Nc2ccc(F)cc2)nn1C | 34* | 0% | 20% | 179* | 30% | -1%
O=C(Cn1nc(-c2ccc3c(c2)OCCO3)ccc1=O)Nc1cccc(NC(=O)c2ccccn2)c1 | 2 | 4% | 19% | 17 | -3% | .
O=[N+]([O-])c1ccc(/C=C/c2ccc3cccc([N+](=O)[O-])c3n2)cc1 | 22* | 18% | -4% | 24 | 1% | 15%
CC(=O)c1ccc(OCc2cc(C(=O)N3CCCCC3c3cccnc3)no2)cc1 (configuration not stated) | 54* | -11% | 19% | 81* | ? | -57%
CC1CCN(c2c(NCc3ccc(C(=O)N4c5ccccc5CC4C)cc3)c(=O)c2=O)CC1 (configuration not stated) | -1 | 9% | -25% | -7 | ? | -107%
O=C1/C(=C/c2ccccc2)CCC1C1CCCC1 (configuration not stated) | 40* | 4% | 36% | 76* | 42% | 1%
Cc1cc(=O)[nH]c(SCC(=O)Nc2nc3c(s2)CCCC3)n1 | 10 | 6% | -21% | 24 | 12% | 2%
Cc1ccsc1-c1ccnc(-n2cccc2)n1 | 22* | -2% | 11% | 52* | 67% | ?
CCOC(=O)C1=CCC2c3c(c4ccccc4n3C)C(=O)C1N2C(=O)OC(C)(C)C (configuration not stated) | . | -9% | ? | . | 8.3µM* | .
Cc1ccc(NC(=S)NC(=O)c2c(-c3ccccc3Cl)noc2C)cc1 | 3 | -12% | ? | -12 | 10µM* | 9%
CC(=O)NS(=O)(=O)c1ccc(NC(=O)c2ccccn2)cc1 | -1 | 0% | 30% | 11 | -13% | .
O=C1c2ccccc2C(O)(c2ccccc2)N1c1ccncc1 (configuration not stated) | -5 | -1% | ? | -11 | 12µM* | -55%
CCc1c(C(=O)OCc2ccccc2)[nH]c(C)c1C | 43* | -1% | 85% | 67* | 116% | 2%
CCCn1cnc2cc(NCc3ccc(Br)cc3)ccc21 | 29* | -2% | -2% | 64* | -62% | -9%
CCN1CCN(Cc2ccc(NC(=O)c3ccc(C)c(NC(=O)c4csc(-c5ccncc5)n4)c3)cc2C(F)(F)F)CC1 | -11 | 5% | 0.93µM* | 5 | 1.7µM* | -33%
Cc1ccsc1C(=O)NCC(=O)OCc1ccccc1 | 30* | -10% | 39% | 61* | 4% | -12%
O=C(O)c1ccc(Cl)c(S(=O)(=O)Nc2ccc(OCc3ccccc3)cc2)c1 | 23* | 3% | 40% | 62* | 17% | 6%
Cc1ccc(C2(CC(=O)N3CCCC3)CCOC(C(C)C)C2)cc1 (configuration not stated) | -1 | 3% | ? | -2 | . | -2%
CNC(=S)NCCc1ccc(OC)c(OC)c1 | 0 | 0% | 92% | -4 | 64% | 0%
COC(=O)CCCC(=O)N1CCC(CCC(=O)NC2CC2)CC1 | -5 | 9% | -8% | -8 | 13% | -8%
Cc1cc(=O)oc2c3c(cc(OCC(=O)NCCCn4ccnc4)c12)OC(C)(C)CC3 | 4 | 0% | ? | 9 | ? | -2%
